In the OligoGym collection:

These sequences were tested against RNF219 (assay: pooled miR-30 sensor sort-seq; sequence = guide strand). Conditions: shRNA.
Note: reference of the scale not given here.

For TAAACAATCTATTTCGTCCTCA, which sensor-assay potency score (higher = more potent) is on record?
Its sensor-assay potency score (higher = more potent) is 0.474.

How did the sensor-assay potency score (higher = more potent) turn out when TCTGTCTGAAACAAGCAGCTTG was run?
The sensor-assay potency score (higher = more potent) was -0.169.

How did the sensor-assay potency score (higher = more potent) turn out when TTAGCTTATCCACATCATCTTT was run?
Its sensor-assay potency score (higher = more potent) is -0.899.

For TTCACTTGAATTTTTTAGCTGT, which sensor-assay potency score (higher = more potent) is on record?
The sensor-assay potency score (higher = more potent) was 0.783.

TTTTGGATAAACATAAGCCTGA was tested. Which sensor-assay potency score (higher = more potent) did it give?
The sensor-assay potency score (higher = more potent) was -0.319.

TACTTGTATCTGTCACATCTAA was tested. Which sensor-assay potency score (higher = more potent) did it give?
Its sensor-assay potency score (higher = more potent) is -0.451.

What follows are sequences tested against RNF41 in the same assay as above. Conditions: shRNA.

AACATGTTCCGCATGATCCGAG was tested. Which sensor-assay potency score (higher = more potent) did it give?
Its sensor-assay potency score (higher = more potent) is -0.3.

How did the sensor-assay potency score (higher = more potent) turn out when ATCTGTCTAGTCTCTAGTGTGG was run?
Its sensor-assay potency score (higher = more potent) is -0.878.

How did the sensor-assay potency score (higher = more potent) turn out when TAGTTCTCATAGTAGCGTCGGT was run?
The sensor-assay potency score (higher = more potent) was -0.784.

For ATCTTCGTCAACATCCCCCTGG, which sensor-assay potency score (higher = more potent) is on record?
The sensor-assay potency score (higher = more potent) was -0.316.

TAGCGTCGGTTCATCTGTCTAG was tested. Which sensor-assay potency score (higher = more potent) did it give?
The sensor-assay potency score (higher = more potent) was 0.0647.

With TCATCTGTCTAGTCTCTAGTGT as the sequence, how does the sensor-assay potency score (higher = more potent) read?
Its sensor-assay potency score (higher = more potent) is -0.527.

With AAGATCTTCGTCAACATCCCCC as the sequence, how does the sensor-assay potency score (higher = more potent) read?
Its sensor-assay potency score (higher = more potent) is -0.164.

For TAATTTATAGACATTTTAGGGG, which sensor-assay potency score (higher = more potent) is on record?
The sensor-assay potency score (higher = more potent) was 0.0646.

With TCTGATTTCCATCTCTTCCTGA as the sequence, how does the sensor-assay potency score (higher = more potent) read?
Its sensor-assay potency score (higher = more potent) is 0.105.

How did the sensor-assay potency score (higher = more potent) turn out when TTCAGCTGACGTCTTCTCCAGC was run?
The sensor-assay potency score (higher = more potent) was -0.881.

TTTGACAACATGTTCCGCATGA was tested. Which sensor-assay potency score (higher = more potent) did it give?
The sensor-assay potency score (higher = more potent) was 0.502.

What follows are sequences tested against RNMTL1 in the same assay as above. Conditions: shRNA.

TACTATTGTCATTACACTGCTC was tested. Which sensor-assay potency score (higher = more potent) did it give?
The sensor-assay potency score (higher = more potent) was 0.0183.

Which sensor-assay potency score (higher = more potent) does the source give for TTTATTAGACATCTCAGCCTGG here?
Its sensor-assay potency score (higher = more potent) is 0.616.

TAGCTTTATTAGACATCTCAGC was tested. Which sensor-assay potency score (higher = more potent) did it give?
The sensor-assay potency score (higher = more potent) was -0.834.

For TTATTGATAATGGGCATCCGGA, which sensor-assay potency score (higher = more potent) is on record?
The sensor-assay potency score (higher = more potent) was -0.992.

Which sensor-assay potency score (higher = more potent) does the source give for TTCTGTTCCACCACCTCTCCGG here?
Its sensor-assay potency score (higher = more potent) is -0.00954.

For TTGGTGAGTAACACTTTGCTGC, which sensor-assay potency score (higher = more potent) is on record?
Its sensor-assay potency score (higher = more potent) is -0.11.

Which sensor-assay potency score (higher = more potent) does the source give for TTGTCAGCCACATAGACCCGAG here?
The sensor-assay potency score (higher = more potent) was -0.82.

TTGTGAAACTTCATCACTCGTT was tested. Which sensor-assay potency score (higher = more potent) did it give?
The sensor-assay potency score (higher = more potent) was 0.595.

Which sensor-assay potency score (higher = more potent) does the source give for TTTACTATTGTCATTACACTGC here?
Its sensor-assay potency score (higher = more potent) is -0.096.

How did the sensor-assay potency score (higher = more potent) turn out when TGATGCTTCAGGAACTTTCTGG was run?
The sensor-assay potency score (higher = more potent) was -0.0145.

For TTATTAGACATCTCAGCCTGGG, which sensor-assay potency score (higher = more potent) is on record?
Its sensor-assay potency score (higher = more potent) is -0.331.

For TTTCCTGTAACTGTATGACGGC, which sensor-assay potency score (higher = more potent) is on record?
The sensor-assay potency score (higher = more potent) was -0.465.

The sequences below were run against RNPC3 in the same assay as above. Conditions: shRNA.

Which sensor-assay potency score (higher = more potent) does the source give for TTTCTTGAACATGTTTAGCTAA here?
The sensor-assay potency score (higher = more potent) was -0.355.

Which sensor-assay potency score (higher = more potent) does the source give for TATTGTTTTAGGTCTTTTGGGC here?
Its sensor-assay potency score (higher = more potent) is -0.105.

How did the sensor-assay potency score (higher = more potent) turn out when TCGAGCAAACTGAACCACCATG was run?
The sensor-assay potency score (higher = more potent) was -1.27.

Which sensor-assay potency score (higher = more potent) does the source give for TTGGTCTAGCAGATCGAGCAAA here?
Its sensor-assay potency score (higher = more potent) is -1.03.

For TTCCTCACAATTTTGTTCCTTT, which sensor-assay potency score (higher = more potent) is on record?
The sensor-assay potency score (higher = more potent) was 1.11.

How did the sensor-assay potency score (higher = more potent) turn out when TTCTTTATCATCTTCGACAGGG was run?
The sensor-assay potency score (higher = more potent) was 0.314.

For TTAAATACACTTTCAAAGCTGT, which sensor-assay potency score (higher = more potent) is on record?
The sensor-assay potency score (higher = more potent) was 0.272.

Which sensor-assay potency score (higher = more potent) does the source give for TATATCAAACATGATCCGCTGT here?
Its sensor-assay potency score (higher = more potent) is 0.81.

How did the sensor-assay potency score (higher = more potent) turn out when TTCTTGAACATGTTTAGCTAAA was run?
The sensor-assay potency score (higher = more potent) was -1.09.

TTTTTCTTTATCATCTTCGACA was tested. Which sensor-assay potency score (higher = more potent) did it give?
Its sensor-assay potency score (higher = more potent) is -0.554.

How did the sensor-assay potency score (higher = more potent) turn out when TTCTCTAGAAATTCTGCCCTTT was run?
Its sensor-assay potency score (higher = more potent) is -0.078.
